Screens deposited in PubChem by Broad Institute.
Compounds with a hit are over-represented: about 1.8% of the library has one in this group of screens.
MLL AF4-AF9 inh = MLL-AF4/AF9 protein interaction inhibition | inhibition, % at 10 µM | AlphaScreen, biotin-AF4 peptide binding to FLAG-AF9 | P42568 | AID 651704 | 350,000 tested, 0.47% active;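 active = every replicate reaching a set inhibition limit, whatever the replicate mean, cut at about 25% in these data; inconclusive = mean inhibition reaches that limit but some replicates miss it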;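 note: 0% = plate neutral control median and 100% = total signal loss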
DENV2 CPE = inhibitors of DENV2 cytopathic effect | DENV2-infected cells, cytopathic effect rescue, plate reader | 350,000 tested, 1.7% active | AID 651640 | CPE inhibition, % at 9.99 µM; in the data active = CPE inhibition above about 20%, passing the limit was not always enough; inconclusive = no clear call, values can overlap the other calls; tested in BHK-21 cells;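 note: 0% = median of neutral control wells and 100% = median of positive control wells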
ERp5 inh = ERp5 (human) disulfide isomerase inhibition | inhibition, % at 9.99 µM | Q15084 | ERp5 insulin aggregation, absorbance 650 nm, 90 min | 350,000 tested, 0.05% active;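 active = mean replicate inhibition above about 25%, with every replicate also reaching it, limit read from the data, passing the limit was not always enough; inconclusive = only one of those two criteria met; inactive = neither criterion met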
PDI turbidity = blocks human protein disulfide isomerase activity. P07237. PDI insulin aggregation turbidity, A650, 90 min. 350,000 tested, 0.052% active. inhibition, % at 10 µM;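 active = mean inhibition across replicates of 30% or more, whatever share of single replicates reach that level; inconclusive = mean inhibition below 30% while every single replicate reaches 30%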
Target sequence (P07237 whole entry, looked up): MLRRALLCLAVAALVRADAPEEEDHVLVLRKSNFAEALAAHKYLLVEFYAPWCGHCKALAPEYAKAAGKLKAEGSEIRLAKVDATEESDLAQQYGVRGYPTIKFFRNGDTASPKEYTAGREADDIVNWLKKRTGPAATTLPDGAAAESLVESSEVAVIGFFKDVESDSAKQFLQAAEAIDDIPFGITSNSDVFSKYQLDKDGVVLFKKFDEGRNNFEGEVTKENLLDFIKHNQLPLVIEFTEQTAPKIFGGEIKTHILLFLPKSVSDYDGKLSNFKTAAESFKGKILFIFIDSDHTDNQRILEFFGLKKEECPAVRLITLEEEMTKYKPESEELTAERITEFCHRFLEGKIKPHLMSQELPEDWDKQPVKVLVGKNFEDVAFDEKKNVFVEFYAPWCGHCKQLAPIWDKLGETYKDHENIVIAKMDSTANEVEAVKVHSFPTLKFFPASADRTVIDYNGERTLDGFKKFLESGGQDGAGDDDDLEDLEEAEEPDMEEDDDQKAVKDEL
ERAP1 HTS inh = blocks human ERAP1 aminopeptidase activity. Q9NZ08. inhibition, % at 10.7 µM. 340,000 tested, 0.15% active. recombinant ERAP1, Leu-AMC fluorescence, 60 min;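 active = mean replicate inhibition of at least 30%, or all replicates individually reaching that 30% level; inactive = mean below 30% and not every replicate reaching it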;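 note: 0% = neutral control wells and 100% = L-leucinethiol positive control wells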
* marks the source's active call; other numbers are inactive results; ? = inconclusive; nt = no result shown.

SMILES | MLL AF4-AF9 inh | DENV2 CPE | ERp5 inh | PDI turbidity | ERAP1 HTS inh
COCC#Cc1ccc([C@H]2[C@H]3CN(C(=O)C4CC4)CC(=O)N3[C@H]2CO)cc1 | -5 | -3 | -2 | nt | 1
O=C(O)/C=C/C(=O)c1ccc2c(c1)CCc1ccccc1-2 | -4 | 29* | 13 | 22 | 6
O=C(NC1CCCC1)N1CCCCN2[C@@H](CO)[C@@H](c3ccc(-c4ccccc4)cc3)[C@@H]2C1 | 4 | 1 | 2 | nt | -2
COc1ccc(-c2sc(Nc3ccccc3)n[n+]2-c2ccc(F)cc2)c(OC)c1OC | -9 | 136* | 0 | -43 | 2
CCCC(=O)Nc1ccc2c(c1)OC[C@H](C)N(CCC(F)(F)F)C[C@H](C)[C@@H](OC)CN(C)C2=O | -3 | 31* | 15 | nt | 4
C[C@H](CO)N1C[C@H](C)[C@@H](CN(C)C(=O)Nc2ccccc2)OCCCC[C@H](C)Oc2ccc(NC(=O)CCC(F)(F)F)cc2C1=O | -4 | -6 | 2 | nt | 0
C[C@H](CO)N1C[C@H](C)[C@H](CN(C)CC2CC2)OCCCC[C@H](C)Oc2ccc(NC(=O)Nc3ccc4c(c3)OCO4)cc2C1=O | 36* | 1 | 8 | nt | -3
COc1ccc2c3c(n(C)c2c1)[C@H](CO)NCC31CN(Cc2ccc(F)cc2)C1 | 36* | -1 | -3 | nt | 1
COc1cc(NC(C)=O)c2ncccc2c1Br | 0 | 89* | 3 | -4 | -1
O=C(C[C@H]1C=C[C@@H](NC(=O)CN2CCOCC2)[C@@H](CO)O1)NCCc1ccccc1 | 0 | -1 | -2 | nt | 1
COc1cccc(S(=O)(=O)N[C@@H]2C=C[C@H](CC(=O)NCc3ccc(F)cc3)O[C@H]2CO)c1 | -2 | 14 | 14 | nt | -4
CC(C)(C)OC(=O)NCc1ccc(CNC(=O)c2nc[nH]c2C(=O)N2CCc3ccccc3C2)cc1 | 3 | 60* | 1 | -1 | -1
COc1ccc2c3c(n(C)c2c1)[C@@H](CO)NCC31CN(Cc2ccc(Cl)cc2)C1 | 45* | 7 | nt | nt | nt
O=C1C[C@@](C(=O)NCCN2CCOCC2)(c2ccc([N+](=O)[O-])cc2)[C@@H](c2ccc(CO)cc2I)N1CC12CC3CC(CC(C3)C1)C2 | 27* | -3 | 3 | nt | 1
COCCNc1nc2cc(-c3ccc(F)cc3)sc2c(=O)n1C | 0 | 1 | 3 | 0 | -1
COc1ccccc1-c1ccc([C@H]2[C@H]3CN(C(=O)c4ccncc4)CCCCN3[C@H]2CO)cc1 | 6 | 22* | -4 | nt | -1
CC(=O)[C@]12O[C@@]3(COC[C@H](c4ccccc4)N3C1=O)[C@H]1C(=O)N(c3ccccc3)C(=O)[C@H]12 | 0 | 4 | 6 | nt | -1
CC(C)NC(=O)N1[C@H](CO)[C@@H](c2ccccc2)C12CN(C(=O)Cc1cccnc1)C2 | -1 | 31* | -1 | nt | 2
CN(C)CCNc1cccc2sc3ccc(O)cc3c(=O)c12 | 38* | -3 | 7 | nt | 6
Cc1c(C)c2cc(Cl)c(OCC(=O)NCCCN3CCCC3=O)cc2oc1=O | -1 | 44* | -1 | -1 | -1
CC(C)C#Cc1cnc2c(c1)C(=O)N([C@@H](C)CO)C[C@H](C)[C@H](CN(C)C(=O)CCN1CCCCC1)O2 | 0 | 10 | 2 | nt | 0
COCCn1nnnc1C(c1cc2cc(C)ccc2[nH]c1=O)N1CCN(C2CCCCC2)CC1 (stereo unspecified) | 6 | 30* | -4 | 12 | 7
Nc1c(C(=O)N/N=C/c2ccc([N+](=O)[O-])cc2)cnn1-c1ccccc1 | -1 | 46* | 2 | -5 | nt
O=C(O)Cc1ccc(NC(=O)c2ccc(NC(=O)C3CC3)cc2)cc1 | 0 | 82* | -3 | 7 | -8
COc1ccc(CN2CC3(CN(Cc4ccccc4OC)C3)c3c([nH]c4cc(OC)ccc34)[C@H]2CO)cc1 | 14 | 15 | -7 | nt | 0
SMILES | MLL AF4-AF9 inh | DENV2 CPE | ERp5 inh | PDI turbidity | ERAP1 HTS inh
Cc1noc(C)c1S(=O)(=O)Nc1ccc2c(c1)C(=O)N([C@H](C)CO)C[C@H](C)[C@H](CN(C)Cc1ccccc1)O2 | 2 | 21* | -4 | nt | 3
COc1ccc(-c2ccc3n(c2=O)C[C@H]2[C@H](CO)[C@@H](C(=O)NCCN4CCCCC4)N(C)[C@@H]32)cc1 | 0 | 34* | -2 | nt | 3
C[C@@H]1CN([C@H](C)CO)C(=O)c2cccc(NS(=O)(=O)c3ccc(F)cc3)c2O[C@@H]1CN(C)C(=O)Nc1ccc2c(c1)OCO2 | 5 | 24* | -15 | nt | 2
COCc1cc(C)nc(Sc2nc3c(c(=O)n(C)c(=O)n3C)n2C)c1C#N | -3 | -4 | 0 | -6 | 31*
CO[C@@H]1CN(C)C(=O)c2cc(NS(=O)(=O)CC(F)(F)F)ccc2OC[C@@H](C)N(C(=O)NC(C)C)C[C@@H]1C | -4 | -4 | 5 | nt | 0
O=C(C[C@H]1CC[C@@H]2[C@H](COC[C@H](O)CN2CC2CCOCC2)O1)N1CCOCC1 | -7 | 49* | -10 | nt | -1
Cc1noc(C)c1NC(=O)N(C)C[C@@H]1Oc2c(NC(=O)Nc3ccc(C(F)(F)F)cc3)cccc2C(=O)N([C@@H](C)CO)C[C@@H]1C | -2 | 32* | 4 | nt | 0
Cc1cc(C)c(C(=O)N(C)C2CCCN(Cc3ccccc3F)C2)o1 (stereo unspecified) | 3 | 37* | 3 | 11 | 1
C[C@@H]1CCCCO[C@@H](CN(C)S(=O)(=O)c2ccc(F)cc2)[C@@H](C)CN([C@@H](C)CO)C(=O)c2cc(NC(=O)c3ccccc3)ccc2O1 | -1 | 93* | -2 | nt | -1
Cc1ccccc1NC(=S)NC1CCCC1 | 3 | 0 | 1 | 1 | -7
COc1cccc(S(=O)(=O)N(C)C[C@@H]2Oc3ncccc3C(=O)N([C@H](C)CO)C[C@@H]2C)c1 | -10 | 2 | -9 | nt | 46*
CC(C)n1cc(CN2CCCC(CNS(=O)(=O)c3cccc4cccnc34)C2)cn1 (stereo unspecified) | 2 | 22* | 3 | 9 | 0
CCCNC(=O)N1CC2(C1)[C@H](c1ccccc1)[C@@H](CO)N2C(=O)c1ccncc1 | -2 | -12 | -3 | nt | -1
Cc1ccc(S(=O)(=O)N2C[C@H](O)COC[C@H]3O[C@H](CC(=O)NCC4CCCCC4)CC[C@@H]32)cc1 | 20 | -11 | 2 | nt | 1
CCOc1cc(C2C3=C(CC(C)(C)CC3=O)N(CCOC)C3=C2C(=O)CC(C)(C)C3)ccc1OC | -4 | 4 | -1 | -4 | 14
Cc1cc(NC(c2ccc(Cl)cc2)c2ccc3cccnc3c2O)no1 (stereo unspecified) | nt | nt | nt | 0 | nt
